# From PubChem BioAssay
# Compounds with a hit are over-represented: about 2% of the library has one in this group of screens.
# HUVEC tox TNFa: HUVEC cytotoxicity counter-screen, TNF alpha stimulated; HUVEC TNFalpha-stimulated, Hoechst cell count, imaging; cell count reduction, % at 2 µM; 93,000 compounds, 0.17% hits; AID 848;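 active = cell count reduction exceeding the screen mean by over 5 SD, scaled to untreated wells per plate, cut at about 78% in these data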;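 also: cells counted after 24 h of TNF alpha exposure following the 1 h pretreatment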
# cytoskel mod: cytoskeleton assembly modification; AID 836; 91,000 compounds, 0.18% hits; inhibition, % at 2 µM; HUVEC TNFa F-actin phalloidin imaging, high content;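 active = inhibition above the batch mean plus 3 SD and confirmed as a hit by visual image inspection, cut at about 30% in these data, passing the limit was not always enough; inconclusive = above the inhibition threshold but rejected on visual inspection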
# E-sel TNF inh: TNF alpha driven E-selectin expression inhibition; HUVEC TNFa-induced E-selectin immunofluorescence, high content; inhibition, % at 2 µM; 120,000 compounds, 0.71% hits; AID 1246;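 active = inhibition above the batch mean plus 3 SD, and confirmed as a hit on visual image review, cut at about 43% in these data; inconclusive = passes the inhibition cutoff but fails visual image review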;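 also: 0% = TNF-stimulated DMSO wells and 100% = unstimulated control wells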
# VCAM1 TNFa inh: reduces TNF alpha induced VCAM1 expression in HUVEC. HUVEC TNFa-induced VCAM-1 immunofluorescence, high-content imaging. inhibition, % at 2 µM. 95,000 compounds, 0.48% hits;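 active = inhibition above the batch mean plus 3 SD, with images confirmed as a hit by eye, cut at about 37% in these data; inconclusive = inhibition above that limit but hit not confirmed in images; inactive = inhibition not above that limit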;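 also: 0% = TNF-stimulated DMSO wells and 100% = unstimulated control wells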
# PLAP act: activators of human placental alkaline phosphatase; purified PLAP enzyme, luminescent substrate read-out; hits give high values; P05187; AID 696; 96,000 compounds, 1.2% hits; activation fold at 20 µM; in the data active = activation fold above about 2
# Target sequence (P05187 whole entry, looked up): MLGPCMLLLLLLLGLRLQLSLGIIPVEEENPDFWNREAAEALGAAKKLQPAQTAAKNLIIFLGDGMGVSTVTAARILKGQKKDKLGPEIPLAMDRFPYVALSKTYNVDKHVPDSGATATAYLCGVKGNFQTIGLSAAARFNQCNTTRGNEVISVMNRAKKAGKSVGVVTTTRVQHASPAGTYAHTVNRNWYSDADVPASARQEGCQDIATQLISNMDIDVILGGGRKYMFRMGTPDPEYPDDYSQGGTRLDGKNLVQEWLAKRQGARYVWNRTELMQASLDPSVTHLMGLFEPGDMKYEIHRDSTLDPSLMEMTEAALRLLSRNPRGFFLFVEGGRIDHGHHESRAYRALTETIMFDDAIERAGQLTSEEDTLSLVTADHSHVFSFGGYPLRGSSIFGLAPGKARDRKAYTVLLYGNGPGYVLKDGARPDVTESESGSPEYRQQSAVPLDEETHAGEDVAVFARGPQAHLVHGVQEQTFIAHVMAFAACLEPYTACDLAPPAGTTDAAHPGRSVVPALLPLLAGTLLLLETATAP
# * hit, by the source's call; ? = inconclusive; · = no result shown.
SMILES,HUVEC tox TNFa,cytoskel mod,E-sel TNF inh,VCAM1 TNFa inh,PLAP act
CCOC(=O)C1=C(C)OC(N)=C(C#N)C12C(=O)N(C)c1ccccc12 (configuration not stated),-4,5,9,10,1.3
CSc1ccc(CNC2CN3CCC2CC3)cc1 (configuration not stated),86*,-17,-3,93*,0.8
CN1/C(=C\C=C\C2=[N+](C)c3ccc4ccccc4c3C2(C)C)C(C)(C)c2ccccc21,28,14,7,84*,0.6
COc1ccc(OCC(=O)N2CCN(CC3CC4C=CC3C4)CC2)cc1 (configuration not stated),-2,-16,12,14,1.4
Cc1ccc(C(=O)NC(O)C(Cl)(Cl)Cl)cc1 (configuration not stated),·,·,11,·,·
CCN(CC)CCOC(=O)c1ccc(N=Cc2c(O)[nH]c(=O)[nH]c2=O)cc1,5,-17,51*,16,1
c1ccc2[nH]c(CCNC3CCCCC3)nc2c1,0,-1,10,-13,2.7*
COc1ccc(Oc2cc(NC(=O)c3nn(C)cc3[N+](=O)[O-])cc([N+](=O)[O-])c2)cc1,39,24,90*,90*,0.8
C=Cn1ccnc1P(=S)(c1nccn1C=C)C1CCCCC1,-35,·,-19,0,1.4
C=CCN1C(=O)C2(C(C(=O)OCC)=C(N)Oc3ccccc32)c2c1c1ccccc1oc2=O (configuration not stated),14,-27,12,-12,1.3
O=c1[nH]c(=O)n(CCC2=CCCCC2)c(O)c1C=NCCCn1ccnc1,7,17,·,0,2.1*
CCCCn1c(O)c(C=NC2CCCCC2N)c(=O)[nH]c1=O (configuration not stated),7,-1,-4,12,1.5
O=C1C2(c3ccccc3)CN3CN(C2)CC1(c1ccccc1)C3,-18,1,-10,11,1.1
O=C(c1cc2ccccn2n1)N1CCC2(CC1)OCCO2,4,-32,·,-3,1
COC(=O)c1cc(C(O)(C(=O)OC)C(F)(F)F)c(/N=C/N(C)C)s1 (configuration not stated),-10,-17,-28,4,1
CC(=NCCCO)c1c(O)n(Cc2ccccc2)c(=O)[nH]c1=O,·,39,-26,94*,·
CCOc1ccc(N=C2SCCCN2C)cc1,-8,-2,-35,-8,·
CCCCCCN=C(C)c1c(O)n(Cc2ccccc2)c(=O)[nH]c1=O,5,12,5,11,0.8
c1ccc2cc(C3N4CCCN34)ccc2c1 (configuration not stated),·,·,-9,·,·
NC1CCCCC1N=Cc1c(O)n(Cc2ccc(F)cc2)c(=O)[nH]c1=O (configuration not stated),-23,-39,-8,-1,2.8*
C=CCn1c(=O)c(C=Nc2cccnc2Cl)c(O)n(CCCC)c1=O,·,·,20,·,·
COC(=O)C1CN(C#N)N(c2ccc(Cl)cc2)C12c1ccccc1-c1ccccc12 (configuration not stated),·,?,63*,·,·
O=C(c1ccc2c(c1)ncn2C1CCCCC1)N1CCC2(CC1)OCCO2,80*,-27,·,92*,1
CCN1CCN(C(=O)COc2ccc(S(=O)(=O)NC(C)C)cc2)CC1,-37,-7,-8,3,·
Cc1ccc(-n2c(O)c(C=NC3CCCCC3N)c(=O)[nH]c2=O)cc1C (configuration not stated),-16,47,-9,-2,2.2*
SMILES,HUVEC tox TNFa,cytoskel mod,E-sel TNF inh,VCAM1 TNFa inh,PLAP act
Cn1c(O)c(C(=N)COc2cccc(Cl)c2)c(=O)n(C)c1=O,-13,20,65*,5,1
CC(=O)Nc1ccc(OCCF)cc1,·,·,100*,·,·
CN(C)C(=O)Oc1c(Cl)cc(Cl)c2cccnc12,·,·,74*,·,·
O=c1[nH]c(=S)n(CCC2=CCCCC2)c(O)c1C=NCCCn1ccnc1,-21,-4,2,5,1.5
CN(C)C(=O)Oc1ccc(Cl)c2ccccc12,-18,4,-5,-10,1.4
CCN1CCN(C(=O)COc2ccc3c(c2)C(=O)CC2(CCN(C(C)=O)CC2)O3)CC1,-18,2,·,11,2.7*
O=C1NCCN2CCCC12 (configuration not stated),-29,5,·,17,1
C=CCOC(=O)C1=C(C)OC(N)=C(C#N)C12C(=O)N(CN1CCOCC1)c1ccccc12 (configuration not stated),91*,-48,·,88*,1
CC1CCC/C=C/C2CC(O)CC2C(O)/C=C/C(=O)O1 (configuration not stated),87*,13,98*,94*,1.3
O=C1C(=O)c2ccccc2-c2ccccc21,41,18,-26,84*,0.8
c1ccc2c(CCNC3CCCCC3)c[nH]c2c1,·,·,39,·,·
